Screens as filed in PubChem.
SARS PLpro yeast: blocks SARS-CoV papain-like protease in a yeast assay; S. cerevisiae expressing SARS-CoV PLpro, growth rescue; Potency, µM (titrated, usually from 32.9 µM), usual class: activators; 330,000 compounds, 0.19% hits; calls by dose curve; note: nearly all actives have a fitted effect of over 55% in size
CHX counter: counter-screen for Shiga toxin inhibitors: cycloheximide protein synthesis inhibition; 300,000 compounds, 12% hits; AID 2314; max response, %; cell reporter, cycloheximide protein synthesis inhibition counterscreen; in the data active = max response mostly above about 13%, no sharp cut-off; inactive = mostly below about 14%; note: read at 38.3 µM for the half of the compounds with a filed dose
Pf growth 48h: inhibits P. falciparum growth in the first generation, 48 h; P. falciparum luciferase growth in erythrocytes, 48 h; Potency, µM (top dose mostly 28.7 µM), usual class: inhibitors; 310,000 compounds, 5.9% hits; AID 504832
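Luminescence readout; reporter = integrated firefly luciferase in P. falciparum. RBC culture at 2% hematocrit, 0.1% parasitemia final, 37 C/5% CO2; decreased signal taken as growth inhibition.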
Pf growth 96h: P. falciparum growth inhibition at 96 hours; P. falciparum luciferase reporter growth, 96 h; Potency, µM (titrated, usually from 28.7 µM), most hits filed as inhibitors; 320,000 compounds, 6.9% hits; AID 504834
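Two-generation exposure (96 h) targets delayed-death phenotype. Reporter parasites carrying integrated firefly luciferase, in red cells at 2% hematocrit and 0.05% parasitemia final, kept at 37 C, 5% CO2; luminescence loss indicates inhibition.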
NS1 inh: influenza NS1 inhibition; Potency, µM (top dose mostly 46.1 µM); 270,000 compounds, 0.4% hits; AID 2326; calls by dose curve; note: actives are rising curves; nearly all actives have a fitted effect of over 50% in size
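OD600 was taken as the measure of yeast growth restored by compound in an NS1-expressing S. cerevisiae strain. Cells had been washed out of glucose medium and diluted 1:100 into galactose -URA medium, pH 6.0.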
Shiga inhibitor: inhibitors of Shiga toxin in Vero cells; Vero cells, Shiga toxin protein synthesis inhibition reporter; inhibition, % at 38.7 µM; 290,000 compounds, 9.2% hits; AID 2315; in the data active = inhibition mostly above about 28%, no sharp cut-off; inactive = mostly below about 43%
Each line names hits and unclear results; the compound was inactive in the other large screens. Most compounds without a hit are left out; they make up all but 21% or so of the library. Unless noted, calls come from the whole dose curve; as a rule, active = well fitted inhibition curve with a large enough effect; inconclusive = small, poorly fitted or top-dose-only effect, or another doubt; inactive = no such curve, though single readings can be large or run the other way.

COc1ccc(/C=C(/NC(=O)c2ccccc2)C(=O)N2CCC(C)CC2)cc1	Pf growth 48h inconclusive
CCCC1CCC(c2nc(-c3cccnc3)no2)CC1 (stereo not drawn)	CHX counter 62
CCOc1ccc(N=Nc2ccc(O)c3ncccc23)cc1	Pf growth 48h 0.74µM
O=C(CCSc1ccccc1)N1CCOCC1	CHX counter 35, Pf growth 96h inconclusive, Shiga inhibitor 80
C/C(CC(=O)Nc1ccc(N(C)C)cc1)=N\NC(=O)c1ccc(Cl)cc1Cl	none
c1ccc2c(c1)SCc1c-2[nH]c2ccccc12	CHX counter 15, Shiga inhibitor 47 (no result: SARS PLpro yeast, Pf growth 48h, Pf growth 96h, NS1 inh)
CCN(CC)C(=O)Cn1cc(S(=O)(=O)CC(=O)Nc2ccc(C(N)=O)cc2)c2ccccc21	Pf growth 96h inconclusive
CSc1nc2ccsc2c(=O)n1-c1ccccc1	none
Cc1ccc(CNC(=O)C(=O)NCC2OCCN2C(=O)c2cccs2)cc1 (stereo not drawn)	none
Clc1ccc(Sc2cnc3ccccc3n2)cc1	CHX counter 38, Shiga inhibitor 85 (no result: SARS PLpro yeast)
Cc1cc2c(cc1C)N(C(=O)CSC1=NCCS1)C(C)(C)c1ssc(=S)c1-2	Pf growth 48h 6.6µM, Pf growth 96h 2.6µM, NS1 inh inconclusive
COc1ccc(C=NNc2ccc([N+](=O)[O-])cc2S(=O)(=O)Nc2ccccc2C(=O)O)cc1OC	none (no result: CHX counter, Pf growth 48h, Pf growth 96h, NS1 inh, Shiga inhibitor)
COc1ccc(CN2CCN(C(=O)c3c(-c4ccccc4)noc3C)CC2)cc1F	Pf growth 48h inconclusive (no result: CHX counter, NS1 inh, Shiga inhibitor)
O=S(=O)(c1ccc(Cl)cc1)c1snnc1-c1ccccc1	Pf growth 96h inconclusive (no result: Pf growth 48h)
CCOC(=O)c1nnn(-c2nonc2N)c1-c1ccc(OC)cc1	Pf growth 48h 2.1µM, Pf growth 96h inconclusive
O=C(Cn1nc(-c2ccccc2)ccc1=O)NCc1ccc2c(c1)OCO2	Pf growth 96h 1.3µM
Cc1cc(NC(=O)C2CCN(C(=O)c3ccco3)CC2)ccc1Br	none (no result: SARS PLpro yeast, CHX counter, NS1 inh, Shiga inhibitor)
CCOc1cccc(C(=O)N2CCCCC2c2cccnc2)c1 (stereo not drawn)	Pf growth 48h 9.3µM
CCn1c(SCC(=O)NNC(=O)Cc2ccccc2)nnc1-c1ccncc1	Pf growth 48h 1.5µM, Pf growth 96h 0.33µM
Cc1cc(NS(=O)(=O)Cc2ccccc2)no1	none
COc1ccc(C2SCCN2C(=S)Nc2cccc(Cl)c2)cc1 (stereo not drawn)	Pf growth 48h 2.33µM, Pf growth 96h 2.08µM
CCn1c(SCC(=O)NCc2ccco2)nnc1C1CCCC1	none
CCOC(=O)N1CCN(C(=O)c2cc(COc3ccc(Cl)cc3OC)on2)CC1	Pf growth 96h inconclusive
COc1cccc(CNC(=O)Cn2cc([N+](=O)[O-])cn2)c1	none
COC(=O)c1ccc(-c2nc3ccccc3o2)cc1	CHX counter 13, Pf growth 96h inconclusive
COc1cccc(C(=O)Nc2ccc(NC(=O)C3CCCCC3)nc2)c1	Pf growth 48h inconclusive
COc1cccc(C(=O)Oc2ccc(/C=N/Nc3ccc(C(=O)O)cc3)cc2OC)c1	CHX counter 33 (no result: Shiga inhibitor)
COC(=O)c1c(NC(=O)C2COc3ccccc3O2)sc2c1CCN(Cc1ccccc1)C2 (stereo not drawn)	Pf growth 48h 5.2µM, Pf growth 96h inconclusive
Cn1c(=O)c(=O)n(C)c2cc(S(=O)(=O)CCC(=O)Nc3c(F)c(F)c(F)c(F)c3F)ccc21	Pf growth 96h inconclusive
C/C(=N\N1CCN(c2ccccc2)CC1)c1cccs1	none
CCC(=NCC1CCCO1)c1c(O)n(Cc2ccccc2)c(=O)[nH]c1=O (stereo not drawn)	none
Cc1ccc(CN2CCN(Cc3cnc(C)[nH]3)CC2CCO)cc1 (stereo not drawn)	Pf growth 96h 12µM
Cc1cc(SCC(=O)c2cc(C)n(C)c2C)nc2ccccc12	Pf growth 96h inconclusive, NS1 inh inconclusive
CC(C)(C)c1cc(NC(=O)COC(=O)c2ccc3c(=O)n4c(nc3c2)CCC4)n(-c2ccccc2)n1	CHX counter 16.3
CC(=O)Nc1ccc(S(=O)(=O)NC(C(=O)O)C2=CCC=CC2)cc1 (stereo not drawn)	Pf growth 96h 3.7µM
